# Screening data deposited in PubChem BioAssay by National Center for Advancing Translational Sciences (NCATS).
# This is one part of a sample in which hits are shown more often than they occur.
# NS1 function inh – qHTS Assay for Inhibitors of Influenza NS1 Protein Function; AID 2326, 2010; 270,000 tested, 0.4% active; Potency, µM (titrated, usually from 46.1 µM), for the others: at the top dose activity, positive = more growth; calls by dose curve; also: potency is read from the fitted curve at half-maximal effect; actives are rising curves; nearly all actives have a fitted effect of over 50% in size
#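 S. cerevisiae expressing influenza A NS1, grown in glucose, washed, then diluted 1:100 into pH 6.0 -URA galactose medium with 23 nl compound. Growth recovery read as OD600; NS1-free strain serves as control.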
# Tb PYK inh – qHTS of Trypanosoma Brucei Inhibitors | TbPYK enzyme, Kinase-Glo Plus ATP luminescence, 45 min | AID 624173, 2012 | 410,000 tested, 0.12% active | pyruvate kinase (Trypanosoma brucei), Q57TT1 | Potency, µM (titrated, usually from 76.8 µM), for inactives: at the top dose activity, negative = inhibition, hits mostly inhibitors; also: potency is read from the fitted curve at half-maximal effect; % is scaled to controls: 0 for no effect and ±100 for the full control effect; nearly all actives have a fitted effect of over 50% in size
#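 Luminescence from Kinase-Glo Plus, added after a 45-minute room-temperature reaction, served as the end-point read-out. The enzyme and substrate were preincubated with compound before ADP (130 uM final) initiated turnover. Concentration-effect curves came from normalized qHTS data.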
# Shiga toxin inh – A qHTS for Small Molecule Inhibitors of Shiga Toxin; Vero cells, Shiga toxin protein synthesis inhibition reporter; inhibition, % at 38.7 µM; 290,000 tested, 9.2% active; AID 2315, 2010; in the data active = inhibition mostly above about 28%, no sharp cut-off; inactive = mostly below about 43%; also: 0% is about no effect
# SARS PLP yeast – qHTS of Yeast-based Assay for SARS-CoV PLP; S. cerevisiae expressing SARS-CoV PLpro, growth rescue; Potency, µM (top dose mostly 32.9 µM), for inactives: at the top dose activity, positive = growth rescue, most hits filed as activators; 330,000 tested, 0.19% active; AID 485353, 2010; calls by dose curve; also: potency is read from the fitted curve at half-maximal effect; 0% is about no effect; nearly all actives have a fitted effect of over 55% in size
# LmPK inhibitor – qHTS Assay for Inhibitors of Leishmania Mexicana Pyruvate Kinase (LmPK); Q27686; purified LmPK, Kinase-Glo ATP luminescence, 1 h; Potency, µM (doses to about 57.5 µM), for the others: at the highest dose activity change, negative = inhibition, usual class: inhibitors; 290,000 tested, 0.37% active; also: potency is read from the fitted curve at half-maximal effect; % is scaled to controls: 0 for no effect and ±100 for the full control effect
# Target sequence (Q27686 whole entry, looked up): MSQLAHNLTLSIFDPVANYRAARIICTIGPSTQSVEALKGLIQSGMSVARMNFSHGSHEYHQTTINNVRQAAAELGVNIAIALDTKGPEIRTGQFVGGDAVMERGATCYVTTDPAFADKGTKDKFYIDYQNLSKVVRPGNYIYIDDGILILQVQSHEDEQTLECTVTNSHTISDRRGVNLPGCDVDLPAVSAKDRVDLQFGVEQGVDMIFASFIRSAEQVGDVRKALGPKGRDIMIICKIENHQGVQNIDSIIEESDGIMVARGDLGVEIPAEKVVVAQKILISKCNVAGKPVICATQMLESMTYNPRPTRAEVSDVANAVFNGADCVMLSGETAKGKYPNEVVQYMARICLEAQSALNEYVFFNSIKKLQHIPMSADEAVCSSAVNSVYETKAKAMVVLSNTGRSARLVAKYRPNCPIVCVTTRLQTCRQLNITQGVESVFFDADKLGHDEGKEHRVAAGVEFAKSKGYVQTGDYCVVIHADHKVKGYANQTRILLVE
#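 In 50 mM imidazole pH 7.2 with 7 mM MgCl2, LmPK (0.1 nM) turned over PEP (0.5 mM) and ADP (0.1 mM) for 1 h at room temperature. Luciferase read-out of ATP.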
# CHX counter – Cycloheximide Counterscreen for Small Molecule Inhibitors of Shiga Toxin; cell reporter, cycloheximide protein synthesis inhibition counterscreen; max response, %; 300,000 tested, 12% active; AID 2314, 2010; in the data active = max response mostly above about 13%, no sharp cut-off; inactive = mostly below about 14%; also: read at 38.3 µM for the half of the compounds with a filed dose; 0% is about no effect
# Numbers without * were called inactive; i = inactive; ? = inconclusive; . = no result shown; + = active, no number; [ ] = remark or other dose. Unless noted, calls follow the shape of the dose curve; as a rule, active = well fitted curve in the direction sought with a large enough effect; inconclusive = small, poorly fitted or top-dose-only effect, or another doubt; inactive = no such curve, though single readings can be large; an effect the other way counts as inactive or inconclusive.
SMILES,NS1 function inh,Tb PYK inh,Shiga toxin inh,SARS PLP yeast,LmPK inhibitor,CHX counter
COc1ccc(C(=O)O/N=C(\N)Cc2ccc(Cl)cc2)cc1OC,-177.6%,-7.0%,22.6,-40.5%,1.6%,9.7
Cn1c(=O)c(N=O)c(N)n(Cc2ccccc2)c1=S,.,0.6%,.,.,.,.
Cc1ccc(NC(=O)c2sc3nc(N4CCOCC4)c4c(c3c2N)CC(C)(C)OC4)cc1,-5.4%,-13.6%,6.5,-4.3%,-8.8%,22.3*
Cc1csc(NC(=O)Cc2ccc(Br)cc2)n1,-3.1%,-4.0%,61.0,-10.3%,10.1%,31.3*
Cc1cc(C(F)(F)F)nc(SCC(=O)Nc2cc(C)on2)n1,-2.9%,30.8%,-20.9,-1.0%,3.5%,-3.6
Cc1nnsc1C(=O)N/N=C/c1ccc(OC(F)(F)F)cc1,.,-0.4%,64.3*,0.9%,-3.4%,23.3*
COc1ccccc1NS(=O)(=O)c1cn(C)c(C)n1,.,7.6%,.,.,.,.
COc1cc(CN(C)CC2CCCN(CCc3cccc(C(F)(F)F)c3)C2)ccc1O (centres undefined),0.3%,-3.9%,4.7,-1.5%,2.5%,1.1
CCCNS(=O)(=O)c1ccc2nc(NC(=O)c3ccc(F)cc3)sc2c1,.,1µM*,.,.,.,.
O=C(Nc1ccc(Br)cc1)c1ccccc1Br,-25.8%,-3.3%,89.8*,-0.5%,-1.4%,55.3*
Cc1ccc(NCc2ccccc2O)cc1,3.0%,3.0%,71.8*,-5.3%,-4.2%,30.4*
CCN(CC)c1nc(C)nc2c1cnn2CCc1ccccc1,-11.2%,0.8%,172.7*,-1.7%,5.7%,49.2*
O=C(Nn1cnc2ccccc2c1=O)c1ccccc1F,-7.6%,8.5%,40.1,-1.1%,-4.3%,11.2*
CCOC(=O)c1ccccc1NC(=O)Cc1c(C(=O)O)c(C)cn1C,.,0.5%,.,.,.,.
Cc1nc(-c2ccc(C)c(N3CCN(C(=O)Nc4ccc(Br)cc4)CC3)c2)no1,.,-7.7%,.,.,.,.
O=C(CSc1cn(Cc2ccccc2)c2ccccc12)Nc1nccs1,-1.3%,-15.2%,75.8*,-3.7%,8.8%,37.1*
O=C(NCc1ccccc1)c1c[nH]c2cc3c(cc2c1=O)OCCO3,10.6%,-0.3%,30.2*,-15.8%,5.2%,36.8*
CCNC(=S)N/N=C/c1cc(C)ccc1C,-3.2%,-2.1%,-4.9,?,1.4%,-1.2
CO/N=C1/CC2(CC3CC(C/C=C(/C)CC(C)/C=C\C=C4\COC5C(O)C(C)=CC(C(=O)O3)C45O)O2)OC(/C(C)=C/C(C)C)C1C (centres undefined),.,-9.5%,.,.,.,.
Cc1ccc2oc(-c3ccco3)nc2c1,-3.7%,0.5%,101.0*,-5.1%,-26.6%,42.3*
Cc1ccccc1NC(=O)c1cc2ccccc2o1,-17.1%,-11.0%,.,0.4%,-11.1%,37.0*
Cc1ccccc1NC(=O)Nc1ccc2c(c1)CCC2,0.4%,7.0%,103.5*,?,2.1%,28.3*
CC1(c2ccccn2)Nc2ccccc2-c2nc3ccccc3n21 (centres undefined),-68.4%,-2.0%,26.8,-5.9%,-2.7%,15.4
O=C(COC(=O)c1ccccn1)Nc1nc(-c2cccc([N+](=O)[O-])c2)cs1,2.3%,0.4%,28.9,-0.5%,-2.9%,18.1*
C/C(=C(/CCOC(=O)c1ccccc1)SS/C(CCOC(=O)c1ccccc1)=C(\C)N(C=O)Cc1cnc(C)nc1N)N(C=O)Cc1cnc(C)nc1N,.,-9.6%,.,.,.,.
SMILES,NS1 function inh,Tb PYK inh,Shiga toxin inh,SARS PLP yeast,LmPK inhibitor,CHX counter
CCN(CC)C(=O)C1CCCN(C(=O)c2ccc3nc(-c4cccc(OC)c4)oc3c2)C1 (centres undefined),.,1.4%,.,.,.,.
CC(C)c1ccc(Nc2nc(Cl)nc(NCCO)n2)cc1,?,0.0%,20.9,-0.3%,-7.2%,12.4*
CCc1c2c(nc3ccc4c(c13)OCCO4)-c1nc3ccccc3c(=O)n1C2,.,.,-0.8,.,.,-7.9
O=C(O)COCc1nc2ccccc2s1,0.7%,-11.5%,-6.5,0.0%,-2.7%,-3.0
COc1ccc(C2CCCCCN2C(=O)C2CCN(S(=O)(=O)c3ccc(C)cc3)CC2)cc1 (centres undefined),.,-1.4%,.,.,.,.
CNS(=O)(=O)c1cccc(C(=O)OCC(=O)Nc2ccc(-c3nc4ccc(C)cc4s3)cc2)c1,2.0%,-2.5%,93.7*,-0.1%,-2.8%,44.5*
Cc1ccnc(NC(=O)CCC2COc3ccccc3O2)c1 (centres undefined),-5.1%,-7.6%,17.3,-1.3%,-6.5%,13.0*
CCc1ccc(C(=O)CSc2nc3ccccc3c(=O)[nH]2)cc1,-5.1%,1.7%,30.1,-6.9%,11.5%,13.8*
COc1ccc(-c2cn(-c3ccccc3)c(=S)[nH]2)cc1OC,1.3%,?,75.2*,8.1%,-12.8%,25.2*
Cc1ccc(S(=O)(=O)NCC(=O)N2CCc3ccccc3C2)cc1,6.9%,1.0%,-7.4,3.6%,3.6%,0.7
CN(C)Cc1c(O)ccc2c(=O)c(-c3ccc(Cl)cc3)coc12,9.6%,-8.5%,18.2,?,-2.9%,14.2*
C/C(=N\Nc1nncc2ccccc12)c1cccc(OC(F)F)c1,-15.7%,-21.4%,65.4*,-5.7%,-9.1%,20.4*
O=S(=O)(Nc1cc(O)cc2cccnc12)c1ccc(Br)s1,.,.,-5.1,.,.,-7.8
CN(C)C(=O)CSc1nc2ccccc2c(=O)[nH]1,-3.6%,5.7%,-1.6,3.7%,-6.1%,3.2
CSc1nc(O)c(N=Nc2ccc(F)cc2F)c(=O)[nH]1,-36.7%,-15.9%,53.8*,-8.1%,15.8µM*,29.6*
COc1cc(C(=O)NNC(=O)CSc2nnc3ccccn23)cc(OC)c1OC,.,5.0%,.,-6.9%,.,.
CC(C)COC(=O)c1ccc2c(c1O)C(=O)c1ccccc1C2=O,-9.5%,-5.4%,66.5*,8.5%,-23.2%,34.3*
CCC1(c2ccc(OC)cc2)NC(=O)N(CC(=O)NC2CCCCC2C)C1=O (centres undefined),.,-8.9%,.,-0.3%,.,.
Cc1cccc(CNC(=O)Cc2csc3ccccc23)c1,.,0.0%,74.8*,.,.,62.6*
COc1ccc(NC(=O)c2ccc(C)cc2Cl)c([N+](=O)[O-])c1,6.5%,-9.7%,i,?,5.9%,36.7*
Cc1ccccc1-n1c(SCC(=O)O)nc2sc3c(c2c1=O)CCCC3,8.4%,-21.8%,2.4,1.8%,0.8%,-9.2
COc1ccc(-c2nn3c(-c4ccc(C)cc4)nnc3c3ccccc23)cc1,.,-2.6%,.,.,.,.
